Molecules are shown by their SMILES.

The target in the first test is Cyclin-dependent kinase 2 (Homo sapiens) (UniProt P24941). As to conditions: at 1 µM.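 Note: mean inhibition measured against the CDK2/cyclin E complex.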
One may read the inhibition as the drop in the measured response relative to a control, in per cent. As to `COc1cccc(-n2cnc3c(N/N=C/c4ccncc4)ncnc32)c1`, the inhibition is -2.32%.

On to `COc1cc(N2CCN(C(C)C)CC2)ccc1Nc1nc(Nc2ccc(F)cc2C(=O)NC[C@@H](O)CO)c2cc[nH]c2n1`, for which the inhibition was 0.53%.

For the molecule `Fc1ccc(-c2ncn(C3CCNCC3)c2-c2ccnc(Oc3ccc4c(c3)OCO4)n2)cc1`, the inhibition was determined as 6.04%.

Consider `COc1cc(Nc2ncc(-c3ccccc3)o2)cc(OC)c1OC`, for which the inhibition was found to be 6.45%.

With `Fc1ccc(-c2nc3n(c2-c2ccncc2)CCS3)cc1`, the inhibition stood at 0.29%.

With `COc1ccc(C2=C(N3CCc4ccccc43)C(=O)NC2=O)cc1`, the inhibition stood at 6.31%.

With `C[C@@H](Oc1cc(-n2cnc3ccc(OCC4CCN(C)CC4)cc32)sc1C(N)=O)c1ccccc1Cl`, the inhibition came out at 5.46%.

For the molecule `O=C(NCC1CC1)c1ccc(-c2cccc(C(=O)NC3CC3)c2)cc1`, the inhibition came out at 2.72%.

As to `Fc1ccc(-c2ncn(CCCN3CCOCC3)c2-c2ccncc2)cc1`, the inhibition is 5.92%.

The target in another test is CDK3/Cyclin E (Homo sapiens) (UniProt P24864+Q00526). As to conditions: at 0.1 µM.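 Note: reported percentages are mean inhibition values.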
Chain of CDK3/Cyclin E (Homo sapiens) (P24864 whole entry, looked up): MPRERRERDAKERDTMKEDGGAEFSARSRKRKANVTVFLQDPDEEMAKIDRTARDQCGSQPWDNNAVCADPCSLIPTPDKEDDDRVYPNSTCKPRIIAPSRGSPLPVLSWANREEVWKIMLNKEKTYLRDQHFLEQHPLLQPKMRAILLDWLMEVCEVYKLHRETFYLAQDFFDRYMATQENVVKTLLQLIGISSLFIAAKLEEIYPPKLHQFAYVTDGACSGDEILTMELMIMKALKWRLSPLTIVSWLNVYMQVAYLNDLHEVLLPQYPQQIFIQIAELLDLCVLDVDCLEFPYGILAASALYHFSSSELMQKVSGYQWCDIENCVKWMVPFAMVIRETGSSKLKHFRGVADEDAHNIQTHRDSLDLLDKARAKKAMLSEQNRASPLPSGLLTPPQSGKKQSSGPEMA
Chain of CDK3/Cyclin E (Homo sapiens) (Q00526 whole entry, looked up): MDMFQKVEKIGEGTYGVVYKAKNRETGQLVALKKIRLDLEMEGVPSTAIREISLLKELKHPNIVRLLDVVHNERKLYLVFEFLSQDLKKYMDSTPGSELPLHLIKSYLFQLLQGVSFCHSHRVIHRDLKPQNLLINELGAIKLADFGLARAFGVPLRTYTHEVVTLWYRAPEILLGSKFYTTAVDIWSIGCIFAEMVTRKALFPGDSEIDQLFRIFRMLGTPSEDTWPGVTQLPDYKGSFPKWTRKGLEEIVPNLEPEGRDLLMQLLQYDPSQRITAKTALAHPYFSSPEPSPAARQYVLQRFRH
`NS(=O)(=O)c1ccc(N/N=C2\C(=O)Nc3ccc(C(=O)NCCCn4ccnc4)cc32)cc1`: the inhibition is 27.8%.

Turning to `O=C(Nc1ccc(Oc2ccc3[nH]c(NC(=O)c4ccccc4)nc3c2)cc1)Nc1cc(C(F)(F)F)ccc1F`, the inhibition was found to be 1.65%.

`COc1ccc2cc(-c3c(-c4ccncc4)nc(-c4ccc([S+](C)[O-])cc4C)n3C)ccc2c1` (stereo not drawn): the inhibition is -1.08%.

As to `Cc1ccc(NC(=O)c2ccoc2)cc1-c1ccc(C(=O)NCC2CC2)cc1`, the inhibition was -0.03%.

For `C[C@@H](Oc1cc(-n2cnc3ccc(OC4CCN(C)CC4)cc32)sc1C(N)=O)c1ccccc1Cl`, the inhibition was -3.54%.

In the case of `CN(c1ccc(NC(=O)Nc2c(Cl)cccc2Cl)cc1)c1ccnc(Nc2cccc(CS(C)(=O)=O)c2)n1`, the inhibition was found to be 0.7%.

For the molecule `Fc1ccc(-c2ncn(C3CCNCC3)c2-c2ccnc(Oc3ccc(Oc4ccccc4)cc3)n2)cc1`, the inhibition was -3.73%.

Consider `COc1cccc(/C=N/Nc2ncnc3c2cnn3-c2cccc(OC)c2)c1`, for which the inhibition is -2.31%.

For the molecule `O=C(Nc1n[nH]c2nc(-c3ccc(O)cc3)c(Br)cc12)C1CC1`, the inhibition worked out at 27.5%.

As for `COc1cc2ncn(-c3cc(OCc4ccccc4C(F)(F)F)c(C(C)=O)s3)c2cc1OC`, the inhibition is -1.43%.

Consider `Cc1ccc(C(=O)NC2CCC2)cc1-c1ccc(C(=O)NCC2CC2)cc1`, for which the inhibition is 2.79%.

With `COC(=O)Nc1nc2ccc(Sc3ccc(NC(=O)Nc4cc(C(F)(F)F)ccc4F)cc3)cc2[nH]1`, the inhibition is -0.31%.

In the case of `COc1ccc(-c2ccc3c(NC(=O)C4CC4)n[nH]c3n2)cc1`, the inhibition was found to be 2.19%.

As for `Cc1ccc(C(=O)NC(C)C)cc1-c1ccc(C(=O)NCC2CC2)cc1`, the inhibition was 1.57%.

As to `O=C(Nc1n[nH]c2cc(-c3ccccc3)ccc12)C1CC1`, the inhibition was 2.98%.

Consider `CNC(=O)c1cncc(/C=C/c2c(C)cccc2C)c1`, for which the inhibition is -0.48%.

On to `C/C(Nc1ccc(S(N)(=O)=O)cc1)=C1/C(=O)Nc2ccccc21`, for which the inhibition is 9.17%.

Take `NC(=O)c1ccc(Oc2nccc(-c3c(-c4ccc(F)cc4)ncn3C3CCNCC3)n2)cc1`: the inhibition is -3.59%.

Turning to `NC(=O)Cc1ccccc1Oc1nccc(-c2c(-c3ccc(F)cc3)ncn2C2CCNCC2)n1`, the inhibition was 2.95%.

For `NCc1ccc(-n2c(-c3nonc3N)nc3cnccc32)cc1`, the inhibition worked out at 6.87%.

On to `O=C(Nc1n[nH]c2cc(-c3cc(F)ccc3F)ccc12)C1CC1`, for which the inhibition turned out to be 2.32%.

For `NS(=O)(=O)c1ccc(N/N=C2\C(=O)Nc3ccc(-c4cnco4)cc32)cc1`, the inhibition was 50%.

For the molecule `N#Cc1ccc(Oc2nccc(-c3c(-c4ccc(F)cc4)ncn3C3CCNCC3)n2)cc1`, the inhibition is -1.88%.

As to `O=C(Nc1n[nH]c2nc(-c3ccco3)ccc12)C1CC1`, the inhibition amounted to 0.19%.

Consider `NS(=O)(=O)c1ccc(Nc2cc(-c3ccc(O)c(F)c3)n[nH]2)cc1`, for which the inhibition stood at 9.52%.

In the case of `COc1cccc(-n2cnc3c(N/N=C/c4ccncc4)ncnc32)c1`, the inhibition was -0.66%.

Turning to `COc1cc(N2CCN(C(C)C)CC2)ccc1Nc1nc(Nc2ccc(F)cc2C(=O)NC[C@@H](O)CO)c2cc[nH]c2n1`, the inhibition stood at 3.35%.

`Fc1ccc(-c2ncn(C3CCNCC3)c2-c2ccnc(Oc3ccc4c(c3)OCO4)n2)cc1`: the inhibition is -0.22%.

As for `COc1cc(Nc2ncc(-c3ccccc3)o2)cc(OC)c1OC`, the inhibition was 0.2%.

As to `Fc1ccc(-c2nc3n(c2-c2ccncc2)CCS3)cc1`, the inhibition was 4.27%.

As for `COc1ccc(C2=C(N3CCc4ccccc43)C(=O)NC2=O)cc1`, the inhibition stood at 3.69%.

With `C[C@@H](Oc1cc(-n2cnc3ccc(OCC4CCN(C)CC4)cc32)sc1C(N)=O)c1ccccc1Cl`, the inhibition was -2.62%.

Take `O=C(NCC1CC1)c1ccc(-c2cccc(C(=O)NC3CC3)c2)cc1`: the inhibition is -0.72%.

Turning to `Fc1ccc(-c2ncn(CCCN3CCOCC3)c2-c2ccncc2)cc1`, the inhibition was found to be 2.27%.

For the origin of these results see ChEMBL document CHEMBL1961873, “Compounds: GSK PKIS; Assays: Nanosyn kinase panel” (2012).
